# Values of other authors in PubChem BioAssay AID977611.
# Screen size: about 3,900 compounds; about 3,900 (100%) were called active. Cut-off not given; nearly all actives show Kd up to about 4200 µM. The set was probably picked from earlier hits. The list shows a part of the results. Starred links: 1 amine or outer side, 2 acyl side, 3 side chain; linkers in the order of their positions; H or OH if unused. *1 amine or outer side, *2 acyl side, *3 side chain or, on linkers, in order; H or OH if unused. Where a SMILES comes first, the peptide text is derived from it. Non-standard residues stand in square brackets, D forms with d. Square brackets hold non-standard residues; d marks the D form. Residues, ends and D or L forms follow the SMILES beside them. Peptide text beside a SMILES is read from it. [ ]: non-standard residue; d: D form. ξ: configuration not given here. X1 = O=C([C@H](Cc1ccc(O[P+](O)(O)O)cc1)N[*:1])[*:2]; Thr(P(OH)3+) = C[C@@H](O[P+](O)(O)O)[C@H](N)C(=O)O; Orn(CH(NH2)2) = NC(N)NCCC[C@H](N)C(=O)O; ξE = NC(CCC(=O)O)C(=O)O
# Assay: PubChem AID 977611
# Conditions: PDB protein-ligand complexes, literature Kd
compound,measurement,setting,value
O=C1C=C(O)C=CC1S(=O)(=O)n1cc2ccc(O)cc2c1 (stereo unspecified),Kd,PDB entry 4mpe,426 nM (active)
C/C(O)=[N+](/O)CCC[C@@H]1NC(=O)CNC(=O)CNC(=O)CNC(=O)C(CCCN(O)C(C)O)NC(=O)[C@H](CCCN(O)C(C)O)NC1=O.[Fe] (stereo partly specified),Kd,"protein: Iron-compound ABC transporter, iron compound-binding protein, PDB entry 4hmq",5.8 nM (active)
H-LLPTLPKLPSL-OH,Kd,"protein: Ankyrin Repeat Domains of Human ANKRA2, PDB entry 3v2x",4500 nM (active)
H-APTLPKLPSLS-OH,Kd,"protein: Ankyrin Repeat Domains of Human ANKRA2, PDB entry 3v2o",4900 nM (active)
C[C@@H](O)[C@H](N)C(=O)N[C@@H](CCCNC(N)N)C(=O)N[C@@H](CO)C(=O)N[C@@H](CCCCN)C(=O)N[C@@H](Cc1ccccc1)C(=O)N[C@@H](Cc1ccccc1)C(=O)N[C@@H](CC(N)=O)C(=O)O (H-T[Orn(CH(NH2)2)]SKFFN-OH),Kd,"protein: C-terminal domain of the Saccharomyces cerevisiae MUTL alpha (MLH1/PMS1) heterodimer, PDB entry 4fmo",2940 nM (active)
CC(=O)N[C@H](C(=O)N[C@@H](CCCNC(N)N)C(=O)N[C@@H](CO)C(=O)N[C@@H](CCCCN)C(=O)N[C@@H](Cc1ccc(O)cc1)C(=O)N[C@@H](Cc1ccccc1)C(=O)N[C@@H](CCCCN)C(=O)O)C(C)C (Ac-V[Orn(CH(NH2)2)]SKYFK-OH),Kd,"protein: C-terminal domain of the Saccharomyces cerevisiae MUTL alpha (MLH1/PMS1) heterodimer, PDB entry 4fmn",750 nM (active)
CC(=O)N[C@@H](Cc1cnc[nH]1)C(=O)N[C@@H](CO)C(=O)N[C@@H](CCCCN)C(=O)N[C@@H](Cc1ccc(O)cc1)C(=O)N1CCC[C@H]1C(=O)N[C@@H](CC(C)C)C(=O)N1CCC[C@H]1C(=O)N1CCC[C@H]1C(=O)N[C@@H](CC(C)C)C(=O)N1CCC[C@H]1C(=O)N[C@@H](CO)C(=O)N[C@@H](CC(C)C)C(N)=O (Ac-HSKYPLPPLPSL-NH2),Kd,"protein: Tyrosine-protein kinase HCK, PDB entry 2oi3",230 nM (active)
CC(C)C[C@H](NC(=O)[C@H](C)NC(=O)[C@H](CCC(=O)O)NC(=O)[C@H](CC(=O)O)NC(=O)[C@H](Cc1ccc(O)cc1)NC(=O)[C@H](CO)NC(=O)[C@@H]1CCCN1C(=O)[C@H](CC(C)C)NC(=O)CNC(=O)[C@@H](N)[C@@H](C)O)C(=O)N[C@@H](Cc1cnc[nH]1)C(=O)O (H-TGLPSYDEALH-OH),Kd,"protein: E3 ubiquitin-protein ligase NEDD4, PDB entry 2ez5",3000 nM (active)
H-DADTLLHFATESTPD-OH,Kd,"protein: Beta-catenin-interacting protein 1, PDB entry 1t08",3100 nM (active)
H-HPVGDADYFEY-OH,Kd,"protein: LA class I histocompatibility antigen, B-35 alpha chain HLA-B 35:01, PDB entry 4pr5",2200 nM (active)
same,Kd,"protein: MHC class I antigen HLA-B 35:08, PDB entry 4prd",25400 nM (active)
same,Kd,"protein: MHC class I antigen-Beta-2-microglobulin, PDB entry 4prh",25400 nM (active)
H-ANPHGAARAEVY-OH,Kd,"protein: WD repeat-containing protein 5, WDR5, PDB entry 4erz",88 nM (active)
H-EPPLNPHGSARAEVHA-OH,Kd,"protein: WD repeat-containing protein 5, WDR5, PDB entry 4esg",2760 nM (active)
CC(C)C[C@H](NC(=O)[C@H](CC(=O)O)NC(=O)[C@H](Cc1ccc(O)cc1)NC(=O)[C@H](CC(C)C)NC(=O)[C@H](CCC(=O)O)NC(=O)[C@H](Cc1cnc[nH]1)NC(=O)[C@H](CC(C)C)NC(=O)[C@@H](NC(=O)[C@@H]1CCCN1C(=O)[C@@H]1CCCN1)[C@@H](C)O)C(=O)O (H-PPTLHELYDL-OH),Kd,"protein: Retinoblastoma-associated protein, PDB entry 2r7g",900 nM (active)
H-HPVGEADYFEY-OH,Kd,"protein: MHC class I antigen-Beta-2-microglobulin, PDB entry 4pri",93200 nM (active)
CC[C@H](C)[C@H](NC(=O)[C@H](Cc1ccc(O)cc1)NC(=O)[C@@H](N)C(C)C)C(=O)N[C@@H](Cc1cnc[nH]1)C(=O)N1CCC[C@H]1C(=O)N[C@@H](Cc1ccccc1)C(=O)O,Kd,"protein: Aminopeptidase N, PDB entry 4fys",15000 nM (active)
H-TLVSMPPLPGLDLAGS-OH,Kd,"protein: Ankyrin Repeat Domains of Human DNA-binding protein RFXANK, PDB entry 3v30",184000 nM (active)
H-HPVGQADYFEY-OH,Kd,"protein: LA class I histocompatibility antigen, B-35 alpha chain HLA-B 35:011, PDB entry 4pra",2200 nM (active)
same,Kd,"protein: MHC class I antigen HLA-B 35:08, PDB entry 4pre",181000 nM (active)
same,Kd,"protein: MHC class I antigen-Beta-2-microglobulin, PDB entry 4prp",2200 nM (active)
H-HPVAEADYFEY-OH,Kd,"protein: HLA class I histocompatibility antigen, B-35 alpha chain, PDB entry 4prn",2200 nM (active)
same,Kd,"protein: MHC class I antigen HLA-B 35:08, PDB entry 4prb",132000 nM (active)
COc1cc(NC(=O)C[C@@]2(C)C[C@H](c3cccc(Cl)c3)[C@@H](c3ccc(Cl)c(F)c3)N([C@H](CS(=O)(=O)C(C)(C)C)C3CC3)C2=O)ccc1C(=O)O,Kd,"protein: E3 ubiquitin-protein ligase Mdm2, PDB entry 4wt2",0.038 nM (active)
CC(C)C[C@H](NC(=O)[C@H](CC(C)C)NC(=O)[C@H](CCCNC(N)N)NC(=O)[C@@H](N)CC(N)=O)C(=O)N[C@@H](CC(C)C)C(=O)N[C@H](C(=O)NCC(=O)O)[C@@H](C)O,Kd,"protein: Chaperone protein DnaK, PDB entry 4ezw",1000 nM (active)
CSCC[C@H](NC(=O)[C@H](CC(C)C)NC(=O)[C@H](CCCNC(N)N)NC(=O)[C@@H](N)CC(N)=O)C(=O)N[C@@H](CC(C)C)C(=O)N[C@H](C(=O)NCC(=O)O)[C@@H](C)O (H-N[Orn(CH(NH2)2)]LMLTG-OH),Kd,"protein: Chaperone protein DnaK, PDB entry 4ezx",1600 nM (active)
COc1cc(OC)c2c(=O)[nH]c(-c3cc(C)c(O)c(C)c3)nc2c1,Kd,"protein: Bromodomain-containing protein 2, PDB entry 4mr5",251 nM (active)
same,Kd,"protein: Bromodomain-containing protein 4, PDB entry 4mr3",1140 nM (active)
COc1ccc(Nc2nc3cc(C(=O)O)ccc3n2Cc2ccccc2C(F)(F)F)cc1F,Kd,"protein: KINESIN-LIKE PROTEIN KIF11, PDB entry 3zcw",650 nM (active)
C[C@@H](O)[C@H](N)C(=O)N[C@@H](CC(N)=O)C(=O)N[C@@H](CCC(=O)O)C(=O)N[C@@H](Cc1ccc(O[P+](O)(O)O)cc1)C(=O)N[C@H](C(=O)N[C@@H](CCC(=O)O)C(=O)NCC(=O)N1CCC[C@H]1C(=O)N[C@H](C(=O)O)[C@@H](C)O)[C@@H](C)O (H-TNE[X1]TEGPT-OH),Kd,"protein: E3 ubiquitin-protein ligase CBL, PDB entry 3bum",320 nM (active)
C[C@@H](O)[C@H](NC(=O)[C@H](CC(N)=O)NC(=O)[C@@H](N)CCCNC(N)N)C(=O)N[C@@H](CC(N)=O)C(=O)N[C@@H](CCC(=O)O)C(=O)N[C@@H](Cc1ccc(O[P+](O)(O)O)cc1)C(=O)N[C@H](C(=O)N[C@@H](CCC(=O)O)C(=O)NCC(=O)N1CCC[C@H]1C(=O)O)[C@@H](C)O[P+](O)(O)O (H-[Orn(CH(NH2)2)]NTNE[X1][Thr(P(OH)3+)]EGP-OH),Kd,"protein: E3 ubiquitin-protein ligase CBL c-Cbl TKB domain, PDB entry 3ob1",3830 nM (active)
CC(C)C[C@H](NC(=O)[C@H](CC(N)=O)NC(=O)[C@@H](N)CCCNC(N)N)C(=O)N[C@@H](Cc1ccccc1)C(=O)NCC(=O)N1CCC[C@H]1C(=O)O (H-[Orn(CH(NH2)2)]NLFGP-OH),Kd,"protein: phospho-CDK2/cyclin A, PDB entry 1h27",2500 nM (active)
CC(C)C[C@H](NC(=O)[C@H](CS)NC(=O)[C@H](CCC(=O)O)NC(=O)[C@H](Cc1ccc(O)cc1)NC(=O)CNC(=O)[C@H](Cc1ccc(O)cc1)NC(=O)C(CCC(=O)O)NC(=O)[C@H](CCC(=O)O)NC(=O)[C@@H](N)CC(=O)O)C(=O)N[C@@H](CC(=O)O)C(=O)O (stereo partly specified) (H-DE[ξE]YGYECLD-OH),Kd,"protein: AP-2 complex subunit mu-1, PDB entry 2pr9",42.2 nM (active)
CC(C)C[C@H](NC(=O)[C@@H](N)CC(=O)O)C(=O)N[C@@H](Cc1ccc(O)cc1)C(=O)NCC(=O)O (H-DLYG-OH),Kd,"protein: E3 ubiquitin-protein ligase RNF31 HOIP PUB Domain, PDB entry 4p0a",30300 nM (active)
CC(C)=CCNc1ncnc2c1ncn2[C@@H]1O[C@H](CO[P+](O)(O)O)[C@@H](O)[C@H]1O,Kd,"protein: 2'-deoxynucleoside 5'-phosphate N-hydrolase 1, DNPH1 (RCL), PDB entry 4kxm",2600 nM (active)
CCc1cn([C@@H]2O[C@H](CO)[C@@H](O)[C@H]2O)c2ncnc(N)c12,Kd,"protein: Adenosine kinase ADK, PDB entry 4pvv",330 nM (active)
